Assay results taken from PubChem BioAssay (NCATS).
Records with an inconclusive call do not appear. The source made the active and inactive calls. Unless noted, calls follow the shape of the full dose curve.

Columns and labels:
[1] = qHTS profiling of the MIPE4 collection as inhibitors of Plasmodium falciparum (3D7) proliferation (AID 743344; call rule not given here); settings: P. falciparum 3D7 in erythrocytes, SYBR Green DNA fluorescence, 72 h; at 28.5 µM unless noted
In short: (§1)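 Parasite DNA was quantified by SYBR Green I fluorescence (ex 485, em 535 nm) after overnight lysis in saponin/Triton buffer at room temperature. Cultures at 0.3% parasitemia and 2.5% hematocrit were first exposed to compound for 72 h at 37 C; signals were normalised to artemisinin (0.29 uM) and vehicle wells.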

[2] = qHTS profiling of the MIPE4 collection as inhibitors of Plasmodium falciparum (DD2) proliferation (Rep 2) (AID 743346; call rule not given here); settings: P. falciparum Dd2 in erythrocytes, SYBR Green DNA, 72 h; at 28.5 µM unless noted
In short: as §1

[3] = qHTS profiling of the MIPE4 collection as inhibitors of Plasmodium falciparum (HB3) proliferation (AID 743347; call rule not given here); settings: P. falciparum HB3 in erythrocytes, SYBR Green DNA, 72 h; at 28.5 µM unless noted
In short: as §1

[4] = qHTS for Inhibitors of the Functional Ribonucleoprotein Complex (vRNP) of Lassa (LASV) Arenavirus: LASV Primary Screen - GLuc reporter signal (AID 1347082; calls by dose curve; tested in HEK293 reporter line; also: nearly all actives have a fitted effect of over 60% in size)
[5] = qHTS for Inhibitors of the Functional Ribonucleoprotein Complex (vRNP) of Lassa (LASV) Arenavirus: Viability assay - alamar blue signal for LASV Primary Screen (AID 1347083; calls by dose curve; tested in HEK293 reporter line; also: nearly all actives have a fitted effect of over 80% in size)
[6] = qHTS for Inhibitors of the Functional Ribonucleoprotein Complex (vRNP) of Lymphocytic Choriomeningitis Arenaviruses (LCMV): Viability assay - alamar blue signal for LCMV Primary Screen (AID 1347085; calls by dose curve; tested in HEK293 reporter line; also: nearly all actives have a fitted effect of over 80% in size)
[7] = molecular target: Nucleoprotein (Lymphocytic choriomeningitis virus (strain Armstrong)) (UniProt P09992); test: qHTS for Inhibitors of the Functional Ribonucleoprotein Complex (vRNP) of Lymphocytic Choriomeningitis Arenaviruses (LCMV): LCMV Primary Screen - GLuc reporter signal (AID 1347086); also: nearly all actives have a fitted effect of over 70% in size
[8] = Confirmatory qHTS to identify inhibitors of SARS-CoV-2 cell entry (AID 1645844); also: potency is read from the fitted curve at half-maximal effect; nearly all actives have a fitted effect of over 45% in size
In short: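 Luminescence entry read-out after 48 h: spike-pseudotyped MLV particles (Wuhan-Hu-1, 19-aa C-terminal truncation) added to compound-pretreated (1 h) HEK293-ACE2 cells; Data were normalised to bald PP and spike PP wells.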

[9] = Cytotoxicity counterscreen for inhibitors of SARS-CoV-2 cell entry (AID 1645845); also: nearly all actives have a fitted effect of over 50% in size
In short: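 ATP-content luminescence (ATPLite 1step, 15 min RT) read after 48 h compound exposure of Expi293F cells stably expressing human ACE2; normalized to cells-only wells and media-only wells.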

[10] = Primary qHTS to identify inhibitors of SARS-CoV-2 cell entry (AID 1645846); settings: activity change, negative = inhibition: at 57.1 µM (top of the series) unless noted; also: nearly all actives have a fitted effect of over 45% in size
In short: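 Entry measured by luciferase signal 48 h after adding SARS-CoV-2-S pseudotyped MLV particles to HEK293-ACE2 cells preincubated 1 h with compounds. Normalisation: bald particles and spike particles.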

[11] = Primary qHTS for small molecule stabilizers of the endoplasmic reticulum resident proteome: Secreted ER Calcium Modulated Protein (SERCaMP) assay (AID 1508630; active = well fitted inhibition curve with a large enough effect)
In short: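 The SH-SY5Y reporter protocol was run at 3 concentrations up to 38.3 uM (primary) or 11 concentrations (follow-up): 16 h compound, 100 nM thapsigargin for 4 h, then extracellular luciferase luminescence.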

[12] = Confirmatory qHTS for activators (rescue) of SARS-CoV-2 Cytopathic Effect (CPE) (AID 1508606); also: potency is read from the fitted curve at half-maximal effect; nearly all actives have a fitted effect of over 70% in size
[13] = AP1 Signaling Pathway (AID 357; active = well fitted curve in either direction with a large enough effect, not every such curve was filed as active;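 also: ME-180 reporter cells stimulated with EGF at its EC50 level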)
In short: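 Titration-series screen for positive or negative modulators of EC50 EGF-induced signaling in ME-180 cells carrying an AP-1-driven beta-lactamase reporter. After 5 hours at 37 degrees Celsius, CCF4 460nm/530nm emission ratio gave %Activity; AC50 values derived.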

[14] = molecular target: Cytochrome P450 1A2 (Homo sapiens) (UniProt P05177); test: p450-cyp1a2 (AID 410); also: potency is read from the fitted curve at half-maximal effect
In short: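 Read-out is luminescence from luciferin produced by CYP1A2 demethylation of Luciferin-ME (100uM, at Km). Detection reagent stopped the 60 min NADPH-dependent reaction; signals were normalized to 57 uM furafylline.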

[15] = Stat Signaling Pathway (AID 446; active = well fitted curve in either direction with a large enough effect, not every such curve was filed as active;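 also: ME-180 cervical cancer cells given 40 pM IL-6 alongside compound; SIE-controlled beta-lactamase reporter measured as 460/530 nm FRET emission ratio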)
In short: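 Normalization used AC90 stimulation (300 pM IL-6) and AC90 inhibition (125 nM pan-JAK inhibitor at 40 pM IL-6). The underlying signal is SIE-driven beta-lactamase in ME-180 cells after 5 h IL-6 exposure with compound.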

[16] = molecular target: Glucocorticoid receptor (Homo sapiens) (UniProt P04150); test: GR-GFP Redistribution (AID 450;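 active = compounds whose dose series gives a full or clear partial fitted curve of increased nuclear translocation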; also: potency is read from the fitted curve at half-maximal effect); settings: U2OS GR-GFP nuclear translocation, laser cytometry, 2 h
[17] = molecular target: Glucocorticoid receptor (Homo sapiens) (UniProt P04150); test: GR-EFC Redistribution (AID 451); settings: CHO-K1 GR-EFC translocation, beta-gal luminescence, 2 h; also: potency is read from the fitted curve at half-maximal effect
In short: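 Translocation of GR-ED fusion to nuclear EA restores b-gal, read by luminescence after 1 h room-temperature detection. Engineered CHO-K1 biosensor cells, 1,000/well, exposed 2 h at 37 C to titrations up to 46 uM final.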

[18] = molecular target: Mitogen-activated protein kinase 10 (Mus musculus) (UniProt Q61831); test: JNK3 AlphaScreen Assay (AID 530; active = well fitted curve in either direction with a large enough effect, not every such curve was filed as active;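 also: kinase came from lysate of stimulated human HepG2 cells; signal reports phosphorylation of biotinylated GST-cJun 1-79 at Ser73 with 10 µM ATP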)
In short: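 Kinase buffer: 20 mM Tris-HCl pH 7.6, 10 mM MgCl2, 1 mM DTT, 0.1 mM Na3VO4, 0.01% Tween-20; ATP 10 uM. Substrate biotin-GST-cJun(1-79), enzyme from activated HepG2 lysates. Detection by Ser73 phospho-antibody AlphaScreen.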

[19] = molecular target: 3',5'-cyclic-AMP phosphodiesterase 4B (Homo sapiens) (UniProt Q07343); test: qHTS Assay for Inhibitors of PDE-IV (AID 607; active = well fitted activation curve with a large enough effect in the main read-out, with a control signal flat, not every such curve was filed as active)
In short: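 HEK293 ACTOne cells with CNG channel (1000/well), endogenous PDE4; membrane potential dye, compounds up to 22.9 uM final. Fluorescence Ex 535/Em 590; RO 20-1724 (100 uM final) as reference.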

[20] = molecular target: Cytochrome P450 2C9 (Homo sapiens) (UniProt P11712); test: qHTS Assay for Inhibitors and Substrates of Cytochrome P450 2C9 (AID 883; active = well fitted inhibition curve with a large enough effect; also: nearly all actives have a fitted effect of over 60% in size)
In short: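 Turnover of Luciferin-H (100uM, KM) by 10nM human CYP2C9 was measured over 60 min at 37C with NADPH regeneration; inhibitors and some substrates reduce luminescence. Data normalized to sulphaphenazole 57uM.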

[21] = molecular target: Cytochrome P450 2D6 (Homo sapiens) (UniProt P10635); test: qHTS Assay for Inhibitors and Substrates of Cytochrome P450 2D6 (AID 891; active = well fitted inhibition curve with a large enough effect; also: potency is read from the fitted curve at half-maximal effect; nearly all actives have a fitted effect of over 60% in size)
In short: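 Luminescent read-out of luciferin formed by 5 nM human CYP2D6 demethylating 30 uM Luciferin-ME EGE (Km level) over 60 min at room temperature after NADPH regeneration addition. Data normalized to full inhibition by 1.43 uM quinidine.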

[22] = molecular target: Cytochrome P450 2C19 (Homo sapiens) (UniProt P33261); test: qHTS Assay for Inhibitors and Substrates of Cytochrome P450 2C19 (AID 899; active = well fitted inhibition curve with a large enough effect; also: nearly all actives have a fitted effect of over 60% in size)
In short: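 Reactions contain 5nM enzyme, 10uM Luciferin-H EGE (KM) and 50mM KPO4; compound preincubates 10 min at 37C, NADPH regeneration starts turnover for 60 min. Luminescence after detection reagent gives activity.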

Chain of Nucleoprotein (Lymphocytic choriomeningitis virus (strain Armstrong)) (P09992 whole entry, looked up): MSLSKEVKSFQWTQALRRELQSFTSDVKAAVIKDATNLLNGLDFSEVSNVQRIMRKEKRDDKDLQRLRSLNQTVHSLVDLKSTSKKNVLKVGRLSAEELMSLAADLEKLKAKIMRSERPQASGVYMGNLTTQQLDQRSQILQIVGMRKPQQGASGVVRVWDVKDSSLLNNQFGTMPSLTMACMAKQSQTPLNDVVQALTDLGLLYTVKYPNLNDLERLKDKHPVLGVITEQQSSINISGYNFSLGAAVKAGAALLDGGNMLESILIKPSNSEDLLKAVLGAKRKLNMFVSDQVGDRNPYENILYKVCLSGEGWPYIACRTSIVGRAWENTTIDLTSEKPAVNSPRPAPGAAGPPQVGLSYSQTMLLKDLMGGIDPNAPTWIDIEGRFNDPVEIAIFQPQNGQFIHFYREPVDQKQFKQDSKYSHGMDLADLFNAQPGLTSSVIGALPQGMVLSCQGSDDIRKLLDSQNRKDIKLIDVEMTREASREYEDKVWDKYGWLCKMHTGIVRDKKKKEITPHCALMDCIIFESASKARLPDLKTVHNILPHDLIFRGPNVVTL
Chain of Glucocorticoid receptor (Homo sapiens) (P04150 whole entry, looked up, the tested form may be a part): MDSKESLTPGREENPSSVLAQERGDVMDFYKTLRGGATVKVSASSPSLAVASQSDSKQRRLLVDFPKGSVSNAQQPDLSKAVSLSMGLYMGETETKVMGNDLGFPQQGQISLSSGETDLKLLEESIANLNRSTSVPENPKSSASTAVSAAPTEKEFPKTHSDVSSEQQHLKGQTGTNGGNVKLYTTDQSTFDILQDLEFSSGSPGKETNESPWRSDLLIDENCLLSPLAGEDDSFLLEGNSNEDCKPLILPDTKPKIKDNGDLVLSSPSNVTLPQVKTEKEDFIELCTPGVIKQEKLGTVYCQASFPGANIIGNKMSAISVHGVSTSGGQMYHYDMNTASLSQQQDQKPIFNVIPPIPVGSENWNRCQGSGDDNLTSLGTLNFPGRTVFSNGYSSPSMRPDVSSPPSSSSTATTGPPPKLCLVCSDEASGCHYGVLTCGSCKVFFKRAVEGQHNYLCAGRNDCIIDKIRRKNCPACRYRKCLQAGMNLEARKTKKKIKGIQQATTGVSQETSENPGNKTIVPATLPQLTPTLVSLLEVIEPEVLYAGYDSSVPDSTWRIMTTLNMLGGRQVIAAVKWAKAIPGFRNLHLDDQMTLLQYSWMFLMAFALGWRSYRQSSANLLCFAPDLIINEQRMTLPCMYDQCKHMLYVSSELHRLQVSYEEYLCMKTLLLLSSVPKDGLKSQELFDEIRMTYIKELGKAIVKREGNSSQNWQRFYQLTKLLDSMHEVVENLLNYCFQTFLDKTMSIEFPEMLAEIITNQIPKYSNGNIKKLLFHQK
Chain of Cytochrome P450 1A2 (Homo sapiens) (P05177 whole entry, looked up): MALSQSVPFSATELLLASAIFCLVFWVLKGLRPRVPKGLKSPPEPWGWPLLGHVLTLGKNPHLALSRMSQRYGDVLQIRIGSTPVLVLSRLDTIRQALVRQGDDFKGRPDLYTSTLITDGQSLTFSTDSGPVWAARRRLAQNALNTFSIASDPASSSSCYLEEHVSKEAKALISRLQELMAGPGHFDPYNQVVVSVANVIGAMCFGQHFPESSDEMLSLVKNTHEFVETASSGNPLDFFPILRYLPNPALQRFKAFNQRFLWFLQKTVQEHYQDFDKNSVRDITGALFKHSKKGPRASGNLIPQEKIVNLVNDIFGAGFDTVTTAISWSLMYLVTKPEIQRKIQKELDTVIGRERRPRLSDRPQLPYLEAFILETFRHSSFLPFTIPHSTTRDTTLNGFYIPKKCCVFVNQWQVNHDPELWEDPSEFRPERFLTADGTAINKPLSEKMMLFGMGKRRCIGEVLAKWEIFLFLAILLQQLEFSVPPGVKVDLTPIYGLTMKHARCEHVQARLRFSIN
Chain of Cytochrome P450 2C9 (Homo sapiens) (P11712 whole entry, looked up): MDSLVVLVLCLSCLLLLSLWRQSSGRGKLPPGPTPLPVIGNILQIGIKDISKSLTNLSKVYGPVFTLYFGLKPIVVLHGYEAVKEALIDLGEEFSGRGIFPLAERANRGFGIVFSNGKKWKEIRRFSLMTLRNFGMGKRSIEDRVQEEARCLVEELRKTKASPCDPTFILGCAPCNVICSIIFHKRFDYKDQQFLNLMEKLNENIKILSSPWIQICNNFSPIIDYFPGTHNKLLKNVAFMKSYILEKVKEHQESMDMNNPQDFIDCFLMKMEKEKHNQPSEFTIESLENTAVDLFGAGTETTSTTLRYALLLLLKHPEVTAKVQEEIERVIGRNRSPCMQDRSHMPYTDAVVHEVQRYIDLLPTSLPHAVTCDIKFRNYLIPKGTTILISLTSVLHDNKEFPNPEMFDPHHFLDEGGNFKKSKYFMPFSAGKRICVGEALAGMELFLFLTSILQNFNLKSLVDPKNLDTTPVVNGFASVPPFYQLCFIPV
Chain of 3',5'-cyclic-AMP phosphodiesterase 4B (Homo sapiens) (Q07343 whole entry, looked up): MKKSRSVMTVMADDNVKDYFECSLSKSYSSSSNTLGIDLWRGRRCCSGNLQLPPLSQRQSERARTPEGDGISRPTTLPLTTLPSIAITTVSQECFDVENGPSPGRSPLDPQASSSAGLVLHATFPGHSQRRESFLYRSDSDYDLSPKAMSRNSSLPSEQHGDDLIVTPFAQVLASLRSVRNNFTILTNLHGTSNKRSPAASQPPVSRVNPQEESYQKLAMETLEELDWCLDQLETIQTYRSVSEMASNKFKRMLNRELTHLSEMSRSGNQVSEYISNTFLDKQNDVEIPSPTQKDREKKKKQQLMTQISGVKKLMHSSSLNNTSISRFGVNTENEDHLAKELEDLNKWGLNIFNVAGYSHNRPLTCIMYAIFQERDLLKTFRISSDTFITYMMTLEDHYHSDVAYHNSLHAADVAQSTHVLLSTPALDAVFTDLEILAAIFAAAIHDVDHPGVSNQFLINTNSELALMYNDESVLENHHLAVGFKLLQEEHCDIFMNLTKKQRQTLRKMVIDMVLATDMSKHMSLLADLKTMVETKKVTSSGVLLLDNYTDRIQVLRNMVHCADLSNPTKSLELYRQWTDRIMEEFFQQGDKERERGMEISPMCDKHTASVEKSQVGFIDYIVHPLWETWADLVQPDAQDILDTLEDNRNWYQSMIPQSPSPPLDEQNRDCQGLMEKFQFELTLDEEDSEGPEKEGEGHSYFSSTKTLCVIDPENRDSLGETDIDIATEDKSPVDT
Chain of Cytochrome P450 2D6 (Homo sapiens) (P10635 whole entry, looked up): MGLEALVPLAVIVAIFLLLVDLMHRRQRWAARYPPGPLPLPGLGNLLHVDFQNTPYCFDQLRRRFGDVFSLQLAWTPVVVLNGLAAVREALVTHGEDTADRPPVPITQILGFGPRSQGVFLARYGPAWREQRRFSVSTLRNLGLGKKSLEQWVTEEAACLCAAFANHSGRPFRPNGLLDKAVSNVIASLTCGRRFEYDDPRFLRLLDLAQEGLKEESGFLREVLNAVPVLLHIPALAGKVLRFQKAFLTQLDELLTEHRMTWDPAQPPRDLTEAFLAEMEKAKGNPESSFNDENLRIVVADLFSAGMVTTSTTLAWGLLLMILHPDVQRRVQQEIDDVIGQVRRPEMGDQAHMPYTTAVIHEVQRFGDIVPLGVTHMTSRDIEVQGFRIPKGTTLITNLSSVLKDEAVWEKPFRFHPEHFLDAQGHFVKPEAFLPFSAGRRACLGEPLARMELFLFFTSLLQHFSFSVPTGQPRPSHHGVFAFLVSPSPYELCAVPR
Chain of Cytochrome P450 2C19 (Homo sapiens) (P33261 whole entry, looked up): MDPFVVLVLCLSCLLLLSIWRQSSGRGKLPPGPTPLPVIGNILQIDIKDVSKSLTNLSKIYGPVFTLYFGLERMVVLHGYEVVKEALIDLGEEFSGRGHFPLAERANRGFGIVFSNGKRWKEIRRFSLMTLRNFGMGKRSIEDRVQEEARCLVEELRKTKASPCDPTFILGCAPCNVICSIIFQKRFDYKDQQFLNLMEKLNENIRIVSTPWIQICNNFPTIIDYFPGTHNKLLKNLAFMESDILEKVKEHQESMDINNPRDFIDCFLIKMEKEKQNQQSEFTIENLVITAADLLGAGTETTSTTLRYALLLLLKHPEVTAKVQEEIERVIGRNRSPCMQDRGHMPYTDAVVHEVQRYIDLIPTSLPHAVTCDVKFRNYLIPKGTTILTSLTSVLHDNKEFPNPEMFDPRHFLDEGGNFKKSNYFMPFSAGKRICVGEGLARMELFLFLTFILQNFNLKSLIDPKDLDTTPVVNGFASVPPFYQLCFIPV

C[N+](C)([O-])CCNc1ccc(NCC[N+](C)(C)[O-])c2c1C(=O)c1c(O)ccc(O)c1C2=O
-13.5%: activity change, negative = inhibition [10]
60.6%: growth, % of control [3]
49%: parasite growth, % of DMSO control [1]
active: Potency [8] 19.2 µM
inactive: Potency [4] | Potency [5] | Potency [6] | Potency [7] | Potency [9]
41.1%: parasite growth, % of control (lower = inhibition) [2]

COC(=O)C1=CO[C@@H](C)[C@@H]2CN3CC[C@]4(C(=O)Nc5c4ccc(OC)c5OC)[C@H]3C[C@H]12
inactive: Potency [4] | Potency [5] | Potency [6] | Potency [7] | Potency [11]

Cc1ccc(C(=O)Nc2cccc(C(F)(F)F)c2)cc1Nc1nc(-c2cccnc2)nc2c1cnn2C
active: Potency [12] 1.41 µM
inactive: Potency [4] | Potency [5] | Potency [6] | Potency [7] | Potency [9]

CC1=C[C@@H]2c3cccc4[nH]cc(c34)C[C@H]2N(C)C1
active: Potency [14] 3.16 µM | Potency [21] 2 µM
inactive: outcome [13] | outcome [15] | Potency [16] > 46 µM | Potency [17] > 46 µM | outcome [18] | Potency [19] | Potency [20] | Potency [22] | Potency [4] | Potency [5] | Potency [6] | Potency [7] | Potency [11]
